Data as given in PubChem BioAssay (NCATS).
Inconclusive results are not listed. Calls of active or inactive are those of the source. Unless noted, calls follow the shape of the full dose curve.

Experiments:
[1] = qHTS for Inhibitors of the Functional Ribonucleoprotein Complex (vRNP) of Lassa (LASV) Arenavirus: LASV Primary Screen - GLuc reporter signal (AID 1347082; calls by dose curve; tested in HEK293 reporter line; also: nearly all actives have a fitted effect of over 60% in size); settings: LASV minigenome vRNP, Gaussia luciferase reporter; series mostly up to 57.5 µM
[2] = qHTS for Inhibitors of the Functional Ribonucleoprotein Complex (vRNP) of Lassa (LASV) Arenavirus: Viability assay - alamar blue signal for LASV Primary Screen (AID 1347083; calls by dose curve; tested in HEK293 reporter line; also: nearly all actives have a fitted effect of over 80% in size); settings: cell viability, alamar blue fluorescence (LASV minigenome counter-screen); series mostly up to 57.5 µM
[3] = qHTS for Inhibitors of the Functional Ribonucleoprotein Complex (vRNP) of Lymphocytic Choriomeningitis Arenaviruses (LCMV): Viability assay - alamar blue signal for LCMV Primary Screen (AID 1347085; calls by dose curve; tested in HEK293 reporter line; also: nearly all actives have a fitted effect of over 80% in size); settings: alamar blue viability counter-screen, LCMV vRNP screen cells; series mostly up to 57.5 µM
[4] = target: Nucleoprotein (Lymphocytic choriomeningitis virus (strain Armstrong)) (UniProt P09992); assay: qHTS for Inhibitors of the Functional Ribonucleoprotein Complex (vRNP) of Lymphocytic Choriomeningitis Arenaviruses (LCMV): LCMV Primary Screen - GLuc reporter signal (AID 1347086); settings: LCMV minigenome vRNP cell assay, Gaussia luciferase reporter; series mostly up to 57.5 µM; also: nearly all actives have a fitted effect of over 70% in size
Nucleoprotein (Lymphocytic choriomeningitis virus (strain Armstrong)), sequence (P09992 whole entry, looked up): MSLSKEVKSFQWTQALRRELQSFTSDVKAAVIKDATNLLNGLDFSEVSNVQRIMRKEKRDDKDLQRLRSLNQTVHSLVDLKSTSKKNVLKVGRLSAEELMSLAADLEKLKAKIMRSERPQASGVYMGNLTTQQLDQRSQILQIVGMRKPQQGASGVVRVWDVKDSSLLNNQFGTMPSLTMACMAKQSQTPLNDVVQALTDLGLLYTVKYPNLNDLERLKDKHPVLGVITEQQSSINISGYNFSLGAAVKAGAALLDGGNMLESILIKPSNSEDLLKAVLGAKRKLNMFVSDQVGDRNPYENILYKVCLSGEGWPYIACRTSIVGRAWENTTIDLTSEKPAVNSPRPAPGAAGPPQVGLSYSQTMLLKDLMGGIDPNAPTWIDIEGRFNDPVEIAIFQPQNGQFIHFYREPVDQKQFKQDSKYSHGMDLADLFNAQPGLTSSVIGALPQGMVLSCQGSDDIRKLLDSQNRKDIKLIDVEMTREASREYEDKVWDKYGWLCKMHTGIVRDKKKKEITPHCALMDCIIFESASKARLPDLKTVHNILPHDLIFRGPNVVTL
% is scaled to controls: 0 for no effect and ±100 for the full control effect.

CN1CCN(c2cc3c(cc2F)c(=O)c(C(=O)O)cn3-c2ccc(F)cc2)CC1
inactive: Potency [1] | Potency [2] | Potency [3] | Potency [4]

NCCNc1cccc2ccccc12
inactive: Potency [1] | Potency [2] | Potency [3] | Potency [4]

CNCCC(Oc1ccccc1OC)c1ccccc1 (centres undefined)
inactive: Potency [1] | Potency [2] | Potency [3] | Potency [4]

CCN(CC)CCCN(c1ccccc1)C1Cc2ccccc2C1
inactive: Potency [1] | Potency [2] | Potency [3] | Potency [4]

Oc1ccc(Cl)cc1Cc1cc(Cl)ccc1O
inactive: Potency [1] | Potency [2] | Potency [3] | Potency [4]

CCC(=O)O[C@]1(C(=O)COC)[C@@H](C)C[C@H]2[C@@H]3CCC4=CC(=O)C=C[C@]4(C)C3(F)[C@@H](O)C[C@@]21C (some centres undefined)
inactive: Potency [1] | Potency [2] | Potency [3] | Potency [4]

C(=C\c1ccccc1)/CN1CCN(C(c2ccccc2)c2ccccc2)CC1
inactive: Potency [1] | Potency [2] | Potency [3] | Potency [4]

CCC(CC)(CC(=O)Nc1cccc(/C=C/c2nc(C3CCC3)cs2)c1)C(=O)O
inactive: Potency [1] | Potency [2] | Potency [3] | Potency [4]

Cc1cc2c(OCC(CNC(C)(C)C)OC(=O)c3ccccc3)cccc2[nH]1 (centres undefined)
inactive: Potency [1] | Potency [2] | Potency [3] | Potency [4]

CCn1ccnc1CC1COc2ccccc2O1 (centres undefined)
inactive: Potency [1] | Potency [2] | Potency [3] | Potency [4]

CC(N)C(=O)OC(C)(C)Cc1ccc(Cl)cc1 (centres undefined)
inactive: Potency [1] | Potency [2] | Potency [3] | Potency [4]

OC[C@H]1O[C@@H](OCCc2ccc(O)cc2)[C@H](O)[C@@H](O)[C@H]1O
inactive: Potency [1] | Potency [2] | Potency [3] | Potency [4]

C[C@]12CCC(=O)C=C1CC[C@@H]1[C@@H]2[C@@H](O)C[C@@]2(C)[C@H]1CC[C@]2(O)C(=O)CO
inactive: Potency [1] | Potency [2] | Potency [3] | Potency [4]

CC(O)COc1ccccc1 (centres undefined)
inactive: Potency [1] | Potency [2] | Potency [3] | Potency [4]

CN1CCC(=C2c3ccccc3CCc3sccc32)CC1
inactive: Potency [1] | Potency [2] | Potency [3] | Potency [4]

Cc1cccc(OCC(O)CNC(C)(C)C)c1C (centres undefined)
inactive: Potency [1] | Potency [2] | Potency [3] | Potency [4]

Nc1ccc(C(=O)N2CC3CC(CN(Cc4ccccc4)C3)C2)cc1
inactive: Potency [1] | Potency [2] | Potency [3] | Potency [4]

CCCCCCCCCCCCCCCCC(C(=O)O)C(O)(CC(=O)O)C(=O)O (centres undefined)
inactive: Potency [1] | Potency [2] | Potency [3] | Potency [4]

CS(=O)(=O)c1ccc(-c2cn3ccccc3n2)cc1
inactive: Potency [1] | Potency [2] | Potency [3] | Potency [4]

Cc1cccc(CN2CCN(C(c3ccccc3)c3ccc(Cl)cc3)CC2)c1 (centres undefined)
inactive: Potency [1] | Potency [2] | Potency [3] | Potency [4]

C[C@@H](O)[C@H](N)C(=O)O
inactive: Potency [1] | Potency [2] | Potency [3] | Potency [4]

Cc1cc(C(C)(C)C)c(O)c(C(C)(C)C)c1
inactive: Potency [1] | Potency [2] | Potency [3] | Potency [4]

O=C(Nc1ccccc1)OCC(CN1CCCCC1)OC(=O)Nc1ccccc1 (centres undefined)
inactive: Potency [1] | Potency [2] | Potency [3] | Potency [4]

CC(=O)O[C@H]1CC[C@@]2(C)C(=CC[C@@H]3[C@@H]2CC[C@]2(C)C(C(C)=O)=CC[C@@H]32)C1
inactive: Potency [1] | Potency [2] | Potency [3] | Potency [4]

O=c1[nH]c(=O)c2[nH]c(=O)[nH]c2[nH]1
inactive: activity change, negative = inhibition [1] -5.36% [at 11.5 µM] | activity change, negative = reduced viability [2] 13.2% [at 11.5 µM] | activity change, negative = lower viability [3] -14.6% [at 11.5 µM] | activity change, negative = inhibition [4] 20.2% [at 11.5 µM]

O=c1ccc2ccccc2o1
inactive: Potency [1] | Potency [2] | Potency [3] | Potency [4]

CCN(CC)C(=O)c1cccc(C)c1
inactive: Potency [1] | Potency [2] | Potency [3] | Potency [4]

O=C(O)CP(=O)(O)O
inactive: Potency [1] | Potency [2] | Potency [3] | Potency [4]

CN1Cc2c(N)cccc2C(c2ccccc2)C1 (centres undefined)
inactive: Potency [1] | Potency [2] | Potency [3] | Potency [4]

O=c1[nH]cnc2c1ncn2[C@@H]1O[C@H](CO)[C@@H](O)[C@H]1O
inactive: Potency [1] | Potency [2] | Potency [3] | Potency [4]

O=C(CCCCCCCCC#CI)Oc1ccccc1
inactive: Potency [1] | Potency [2] | Potency [3] | Potency [4]

CC(=O)Oc1ccc(C(=C2CCCCC2)c2ccc(OC(C)=O)cc2)cc1
inactive: Potency [1] | Potency [2] | Potency [3] | Potency [4]

Cc1nnc(C(=O)NC(C)(C)c2nc(C(=O)NCc3ccc(F)cc3)c(O)c(=O)n2C)o1
inactive: Potency [1] | Potency [2] | Potency [3] | Potency [4]

Cc1ccc(=O)n(-c2ccccc2)c1
inactive: Potency [1] | Potency [2] | Potency [3] | Potency [4]

Cc1cc(NC(=O)C2=C(O)c3ccccc3S(=O)(=O)N2C)no1
inactive: Potency [1] | Potency [2] | Potency [3] | Potency [4]

CC(C)(Oc1ccc(CCNC(=O)c2ccc(Cl)cc2)cc1)C(=O)O
inactive: Potency [1] | Potency [2] | Potency [3] | Potency [4]
